Of roughly 21,000 targets only a part is listed; those with the largest changes were picked by preference.
compound: Cc1cc(ccc1-c1ccccc1)C(=O)N1CCCN(CC1)C(=O)CCl [compound 10]; test: probe-labelled cysteine peptide fold change vs DMSO (competition) (log2 fold change); higher = less target engagement (more negative = stronger competition); conditions: 10 µM; THP-1; incubation time: 4 h
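Note: competitive profiling in live THP-1 cells: cysteine peptides tagged with an iodoacetamide desthiobiotin (IA-DTB) probe, intensity after compound treatment relative to DMSO-treated cells.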

UniProt P10746, sequence (P10746 whole entry, looked up): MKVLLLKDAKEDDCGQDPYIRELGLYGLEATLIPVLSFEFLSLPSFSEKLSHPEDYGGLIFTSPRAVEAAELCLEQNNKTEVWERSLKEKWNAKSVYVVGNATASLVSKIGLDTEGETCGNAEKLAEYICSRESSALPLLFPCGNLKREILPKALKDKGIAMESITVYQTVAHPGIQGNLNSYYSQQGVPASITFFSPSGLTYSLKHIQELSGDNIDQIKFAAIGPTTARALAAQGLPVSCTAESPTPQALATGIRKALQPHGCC
UniProt Q9P2Y5, sequence (Q9P2Y5 whole entry, looked up): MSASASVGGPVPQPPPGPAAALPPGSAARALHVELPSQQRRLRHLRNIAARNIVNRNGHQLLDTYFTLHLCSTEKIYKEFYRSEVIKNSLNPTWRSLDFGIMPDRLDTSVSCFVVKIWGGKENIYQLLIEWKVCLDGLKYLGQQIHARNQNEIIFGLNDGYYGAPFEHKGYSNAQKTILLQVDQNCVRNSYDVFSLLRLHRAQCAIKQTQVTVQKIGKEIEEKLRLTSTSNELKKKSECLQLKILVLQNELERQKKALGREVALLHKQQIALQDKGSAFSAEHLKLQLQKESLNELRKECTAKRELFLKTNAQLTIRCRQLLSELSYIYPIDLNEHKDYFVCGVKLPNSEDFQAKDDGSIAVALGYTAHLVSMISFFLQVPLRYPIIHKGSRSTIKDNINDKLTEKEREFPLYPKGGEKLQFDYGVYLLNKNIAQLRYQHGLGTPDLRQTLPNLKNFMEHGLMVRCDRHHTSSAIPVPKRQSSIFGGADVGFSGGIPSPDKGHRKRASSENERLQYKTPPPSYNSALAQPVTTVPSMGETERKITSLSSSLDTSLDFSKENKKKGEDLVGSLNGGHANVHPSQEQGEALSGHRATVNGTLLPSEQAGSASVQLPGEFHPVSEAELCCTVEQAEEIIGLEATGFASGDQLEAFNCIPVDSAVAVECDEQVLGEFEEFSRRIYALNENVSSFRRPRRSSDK
UniProt Q14166, sequence (Q14166 whole entry, looked up): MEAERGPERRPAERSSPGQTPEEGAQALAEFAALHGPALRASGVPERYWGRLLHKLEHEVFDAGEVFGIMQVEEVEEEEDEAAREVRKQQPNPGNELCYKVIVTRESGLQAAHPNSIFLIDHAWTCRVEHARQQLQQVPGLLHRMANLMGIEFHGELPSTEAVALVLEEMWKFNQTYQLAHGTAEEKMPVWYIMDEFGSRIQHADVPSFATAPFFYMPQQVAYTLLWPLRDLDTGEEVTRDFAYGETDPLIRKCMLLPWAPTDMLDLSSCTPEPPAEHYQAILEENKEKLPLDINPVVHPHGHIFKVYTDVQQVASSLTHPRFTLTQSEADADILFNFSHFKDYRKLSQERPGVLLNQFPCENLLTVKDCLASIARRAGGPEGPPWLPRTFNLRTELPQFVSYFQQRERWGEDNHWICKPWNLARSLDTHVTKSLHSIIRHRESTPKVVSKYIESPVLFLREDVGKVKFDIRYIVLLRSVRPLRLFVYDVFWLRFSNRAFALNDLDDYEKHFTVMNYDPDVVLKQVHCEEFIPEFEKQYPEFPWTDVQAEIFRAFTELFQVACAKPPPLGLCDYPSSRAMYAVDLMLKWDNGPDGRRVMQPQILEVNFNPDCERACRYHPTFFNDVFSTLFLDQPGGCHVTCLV
UniProt O15050, sequence (O15050 whole entry, looked up): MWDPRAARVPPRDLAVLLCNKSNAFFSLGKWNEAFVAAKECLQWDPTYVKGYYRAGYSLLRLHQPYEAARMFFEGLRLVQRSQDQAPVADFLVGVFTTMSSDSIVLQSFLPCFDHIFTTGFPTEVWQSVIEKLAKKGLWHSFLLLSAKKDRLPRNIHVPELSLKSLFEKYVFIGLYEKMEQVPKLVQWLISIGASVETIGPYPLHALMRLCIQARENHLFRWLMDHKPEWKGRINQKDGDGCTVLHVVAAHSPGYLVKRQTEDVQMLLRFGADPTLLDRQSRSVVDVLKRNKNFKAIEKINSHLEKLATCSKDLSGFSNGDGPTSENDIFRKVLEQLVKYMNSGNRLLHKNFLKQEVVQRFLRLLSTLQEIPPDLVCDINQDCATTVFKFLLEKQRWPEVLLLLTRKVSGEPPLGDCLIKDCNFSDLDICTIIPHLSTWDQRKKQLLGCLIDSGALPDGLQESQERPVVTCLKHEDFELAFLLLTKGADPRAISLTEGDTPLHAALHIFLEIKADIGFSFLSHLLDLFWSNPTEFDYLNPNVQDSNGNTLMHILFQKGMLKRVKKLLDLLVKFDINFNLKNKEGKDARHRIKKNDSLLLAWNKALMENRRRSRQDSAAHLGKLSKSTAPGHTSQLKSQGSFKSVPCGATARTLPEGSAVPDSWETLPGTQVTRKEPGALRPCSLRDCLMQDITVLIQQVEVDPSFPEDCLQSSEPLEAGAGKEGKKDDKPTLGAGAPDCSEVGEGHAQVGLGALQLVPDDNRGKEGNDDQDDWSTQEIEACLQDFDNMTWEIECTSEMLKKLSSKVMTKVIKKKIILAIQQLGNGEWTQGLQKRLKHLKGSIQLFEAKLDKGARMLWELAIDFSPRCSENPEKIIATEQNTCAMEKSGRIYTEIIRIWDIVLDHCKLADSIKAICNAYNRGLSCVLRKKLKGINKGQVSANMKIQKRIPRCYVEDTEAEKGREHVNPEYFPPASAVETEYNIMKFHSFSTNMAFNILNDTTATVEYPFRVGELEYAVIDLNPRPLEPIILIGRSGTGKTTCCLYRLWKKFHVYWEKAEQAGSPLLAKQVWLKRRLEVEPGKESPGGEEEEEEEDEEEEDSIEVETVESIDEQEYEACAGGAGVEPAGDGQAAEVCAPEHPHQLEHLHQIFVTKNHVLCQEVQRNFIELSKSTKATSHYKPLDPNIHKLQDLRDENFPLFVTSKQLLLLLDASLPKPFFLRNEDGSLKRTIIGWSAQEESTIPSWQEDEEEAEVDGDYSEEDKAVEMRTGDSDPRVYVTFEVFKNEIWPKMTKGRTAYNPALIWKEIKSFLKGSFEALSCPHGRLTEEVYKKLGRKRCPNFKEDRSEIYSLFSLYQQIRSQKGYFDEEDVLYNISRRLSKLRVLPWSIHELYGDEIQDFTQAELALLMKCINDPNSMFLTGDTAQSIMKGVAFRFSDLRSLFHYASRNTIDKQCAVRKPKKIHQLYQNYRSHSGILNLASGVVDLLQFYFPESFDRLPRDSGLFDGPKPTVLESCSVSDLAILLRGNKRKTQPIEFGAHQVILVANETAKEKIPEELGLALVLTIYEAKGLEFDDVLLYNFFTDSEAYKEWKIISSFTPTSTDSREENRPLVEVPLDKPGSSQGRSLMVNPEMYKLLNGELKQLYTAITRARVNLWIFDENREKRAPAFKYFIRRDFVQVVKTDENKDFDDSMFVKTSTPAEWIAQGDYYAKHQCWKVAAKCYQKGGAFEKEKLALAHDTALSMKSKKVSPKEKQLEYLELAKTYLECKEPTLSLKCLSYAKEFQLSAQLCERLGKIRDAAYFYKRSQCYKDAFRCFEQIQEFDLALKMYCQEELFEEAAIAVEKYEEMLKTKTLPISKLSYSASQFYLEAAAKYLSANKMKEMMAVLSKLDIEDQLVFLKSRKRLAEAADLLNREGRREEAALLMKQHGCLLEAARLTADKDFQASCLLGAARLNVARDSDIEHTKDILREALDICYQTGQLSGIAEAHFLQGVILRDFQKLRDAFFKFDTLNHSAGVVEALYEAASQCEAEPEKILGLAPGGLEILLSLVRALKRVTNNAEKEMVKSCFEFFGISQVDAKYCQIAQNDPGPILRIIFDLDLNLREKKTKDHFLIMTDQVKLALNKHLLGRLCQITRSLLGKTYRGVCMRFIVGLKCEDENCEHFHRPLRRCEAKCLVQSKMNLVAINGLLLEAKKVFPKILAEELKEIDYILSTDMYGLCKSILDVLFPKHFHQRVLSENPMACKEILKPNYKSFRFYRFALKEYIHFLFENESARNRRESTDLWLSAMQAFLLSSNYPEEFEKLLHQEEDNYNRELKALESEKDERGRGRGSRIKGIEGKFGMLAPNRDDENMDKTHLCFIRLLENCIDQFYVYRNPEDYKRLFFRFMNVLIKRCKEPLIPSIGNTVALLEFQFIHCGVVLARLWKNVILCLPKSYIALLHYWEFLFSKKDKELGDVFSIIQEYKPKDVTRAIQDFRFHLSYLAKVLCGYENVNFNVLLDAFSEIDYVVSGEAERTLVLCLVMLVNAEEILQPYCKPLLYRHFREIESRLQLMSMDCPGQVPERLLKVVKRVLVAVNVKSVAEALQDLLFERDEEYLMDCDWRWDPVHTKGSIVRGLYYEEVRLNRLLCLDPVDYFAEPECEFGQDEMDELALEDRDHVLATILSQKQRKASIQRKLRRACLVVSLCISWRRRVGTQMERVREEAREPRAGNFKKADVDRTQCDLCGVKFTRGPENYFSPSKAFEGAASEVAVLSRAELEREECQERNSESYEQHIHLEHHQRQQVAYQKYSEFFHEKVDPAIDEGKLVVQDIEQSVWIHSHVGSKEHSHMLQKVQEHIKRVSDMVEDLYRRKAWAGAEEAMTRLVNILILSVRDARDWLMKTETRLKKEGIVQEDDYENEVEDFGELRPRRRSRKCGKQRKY
UniProt Q99614, sequence (Q99614 whole entry, looked up): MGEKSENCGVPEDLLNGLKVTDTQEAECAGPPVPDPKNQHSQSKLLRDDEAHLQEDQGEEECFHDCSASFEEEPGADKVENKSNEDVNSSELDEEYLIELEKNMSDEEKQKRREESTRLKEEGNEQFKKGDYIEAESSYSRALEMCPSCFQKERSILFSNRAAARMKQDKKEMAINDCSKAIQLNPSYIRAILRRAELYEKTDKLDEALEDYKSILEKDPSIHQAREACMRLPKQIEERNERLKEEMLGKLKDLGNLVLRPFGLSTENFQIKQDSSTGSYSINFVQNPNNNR
UniProt Q9GZX9, sequence (Q9GZX9 whole entry, looked up): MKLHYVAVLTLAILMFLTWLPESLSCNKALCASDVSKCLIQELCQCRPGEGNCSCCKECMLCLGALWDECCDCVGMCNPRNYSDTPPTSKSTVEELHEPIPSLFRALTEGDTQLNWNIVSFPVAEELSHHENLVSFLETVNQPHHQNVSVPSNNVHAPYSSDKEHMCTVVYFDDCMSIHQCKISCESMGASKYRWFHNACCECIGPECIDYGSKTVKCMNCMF

Target	probe-labelled cysteine peptide fold change
USP9X_Q93008_1061_AICLDHAK (UniProt Q93008)	0.267
UBR2_Q8IWV8_1360_ILSDEDKPLFGPLPCR (UniProt Q8IWV8)	-0.203
TRNT1_Q96Q11_373_YQGEHCLLK (UniProt Q96Q11)	-0.39
UBA3_Q8TBC4_28_MAVDGGCGDTGDWEGR (UniProt Q8TBC4)	-0.245
TXN_P10599_32_LVVVDFSATWCGPCK (UniProt P10599)	-0.415
TTC39C_Q8N584_517_AVKDELCR (UniProt Q8N584)	-0.00819
TTC1_Q99614_178_EMAINDCSK (UniProt Q99614)	0.303
TRIP6_Q15654_339+342_CATCSQPILDR (UniProt Q15654)	0.045
UBR4_Q5T4S7_2618+2619_QLEGDCCSFITQLVNHFWK (UniProt Q5T4S7)	0.0442
UROS_P10746_119_IGLDTEGETCGNAEK (UniProt P10746)	-0.0553
UBAP1_Q9NZ09_243_ATLDFKPLHKPNGFITLPQLGNCEK (UniProt Q9NZ09)	-0.239
TRIM13_O60858_106_GHLGQPLNIFCLTDMQLICGICATR (UniProt O60858)	0.0739
UBR7_Q8N806_137_YNDNFFGLYCICK (UniProt Q8N806)	0.0481
TRIM59_Q8IWR1_208_SFLTALCDVGNLINQEYTPQIER<|>IFT80_Q9P2H3-3_208_SFLTALCDVGNLINQEYTPQIER (UniProt Q9P2H3+Q8IWR1)	0.237
UVRAG_Q9P2Y5_186_TILLQVDQNCVR (UniProt Q9P2Y5)	-0.089
TRAPPC9_Q96Q05_317_NCLSPEDIIDK (UniProt Q96Q05)	0.12
TRANK1_O15050_1930_QHGCLLEAAR (UniProt O15050)	-0.0687
VTA1_Q9NP79_87_QLGDNEAITQEIVGCAHLENYALK (UniProt Q9NP79)	0.0147
VPS26B_Q4G0F5_334_TPSQLSDNNCRQ (UniProt Q4G0F5)	-0.205

Target	probe-labelled cysteine peptide fold change
VAV3_Q9UKW4_187_CPENDIR (UniProt Q9UKW4)	-0.136
TRAP1_Q12931_527_KDTEVLFCFEQFDELTLLHLR (UniProt Q12931)	0.143
TRPM7_Q96QT4_1411_FFVSTPSQPSCK (UniProt Q96QT4)	-0.337
TUBA4A_P68366_4_MRECISVHVGQAGVQMGNACWELYCLEHGIQPDGQMPSDK (UniProt P68366)	-0.0787
TPP1_O14773_365_GLTLLFASGDSGAGCWSVSGR (UniProt O14773)	-0.146
UHRF2_Q96PU4_42_VWALFDVRPECQR (UniProt Q96PU4)	-0.064
TRIM33_Q9UPN9_276_KKEDVSESVGASGQRPVFCPVHK (UniProt Q9UPN9)	-0.0301
TXNDC5_Q8NBS9_350+353_FYAPWCGHCK (UniProt Q8NBS9)	-0.375
VPS33B_Q9H267_259_CGSVDFGPEVTSSDK (UniProt Q9H267)	0.169
TTLL12_Q14166_126_ESGLQAAHPNSIFLIDHAWTCR (UniProt Q14166)	0.0995
TYSND1_Q2T9J0_17_AAEQAGCMVSASR (UniProt Q2T9J0)	0.0109
TRMT10C_Q7L0Y3_78_SSVQEECVSTISSSKDEDPLAATR (UniProt Q7L0Y3)	-0.141
UHRF1BP1L_A0JNW5_398_NGWANELLHEFECNVEMLK (UniProt A0JNW5)	-0.0203
TRIM59_Q8IWR1_10+13_MHNFEEELTCPICYSIFEDPR<|>IFT80_Q9P2H3-3_10+13_MHNFEEELTCPICYSIFEDPR (UniProt Q9P2H3+Q8IWR1)	-0.194
TXNRD2_Q9NNW7_523_SGLDPTVTGCUG (UniProt Q9NNW7)	-1.15
TRIM25_Q14258_110_ASAPSPNAQVACDHCLK (UniProt Q14258)	-0.0981
VPS37A_Q8NEZ2_375_TICHCR (UniProt Q8NEZ2)	0.41
TRMT1_Q9NXH9_621_GDQCCYSHSPPTPR (UniProt Q9NXH9)	-0.0265
TWSG1_Q9GZX9_185_ISCESMGASK (UniProt Q9GZX9)	-0.121

— the supplement of paper PMC12067093, “Discovery and optimisation of a covalent ligand for TRIM25 and its application to targeted protein ubiquitination” (Chemical Science, 2025)
